Here are results for 9 molecules from PubChem BioAssay (NCI).

This is part of a sample that, as a whole, favours compounds with a hit. Of some 79,000 tested, about 15% had one in any assay. Unmarked numbers belong to inactive results. Calls of active or inactive are those of the source. Cut-off read from the data, not from the text of the source: active = growth inhibition above about 70%; inactive = the rest.

Experiment [1] can be described thus: NCI Yeast Anticancer Drug Screen. Data for the rad50 strain (AID 155).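 Note: 0% = growth of vehicle-only cultures of the same strain.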 The settings on record: S. cerevisiae rad50 strain growth inhibition, stronger effect = higher value. In short, it runs like this: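 DNA repair mutant yeast, compound exposure, growth read-out; inhibition is taken relative to vehicle.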
The nature of experiment [2]: NCI Yeast Anticancer Drug Screen. Data for the mec2-1 strain (AID 157). Conditions: S. cerevisiae mec2-1 strain, stronger effect = higher value. In short, it runs like this:
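Using mec2-1 yeast: add compound, measure growth, express inhibition versus vehicle-treated cultures.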

A short description of experiment [3]: NCI Yeast Anticancer Drug Screen. Data for the sgs1 mgt1 strain (AID 161).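 Note: 0% = growth of cultures given vehicle only.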 Conditions: S. cerevisiae sgs1 mgt1 strain, stronger effect = higher value. In short, it runs like this: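 Percent growth inhibition was derived by comparing compound-exposed mutant yeast with vehicle-exposed cultures. The strain carries alterations in DNA damage repair.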
Experiment [4] is described as follows: NCI Yeast Anticancer Drug Screen. Data for the cln2 rad14 strain (AID 165).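 Note: 0% = growth equal to vehicle treated cultures.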 The settings on record: S. cerevisiae cln2 rad14 strain, stronger effect = higher value. In short, it runs like this:
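Yeast strain cln2 rad14, bearing defects in cell cycle control and DNA repair, serves as the test system; values reflect growth inhibition compared with vehicle.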

Experiment [5] in a line: NCI Yeast Anticancer Drug Screen. Data for the bub3 strain (AID 167). Conditions: S. cerevisiae bub3 mutant strain, stronger effect = higher value. In short, it runs like this:
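In this screen, a yeast mutant lacking normal mitotic checkpoint function is challenged with compound. Relative growth versus vehicle gives the inhibition value.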

The nature of experiment [6]: NCI Yeast Anticancer Drug Screen. Data for the mlh1 rad18 strain (AID 175). The settings on record: S. cerevisiae mlh1 rad18 strain growth inhibition, stronger effect = higher value. In short, it runs like this: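 Steps: expose repair-defective yeast to compound; measure growth; express inhibition against vehicle-treated controls.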
Setting [7] is: at 5.0 µM (retest, dose inferred, filed as 0.5).
Setting [8] is: at 50.0 µM (retest, dose inferred, filed as 5.0).

For `CCN(CC)CCNc1ccc(C)c2sc3ccc(OC)cc3c(=O)c12`, the growth inhibition is 32% in experiment [1] (setting [7]); 94% (active) in experiment [1] (setting [8]); 90.7% (active) in experiment [1] (at 50.0 µM); 22% in experiment [2] (setting [7]); 97% (active) in experiment [2] (setting [8]); 89.2% (active) in experiment [2] (at 50.0 µM). The growth inhibition in experiment [3] (setting [7]) was 23%; in experiment [3] (setting [8]) it was 98% (active); in experiment [3] (at 50.0 µM), 17.2%; in experiment [4] (setting [7]), 16%; in experiment [4] (setting [8]) it was 87% (active); in experiment [4] (at 50.0 µM), 30.9%. Also, the growth inhibition in experiment [5] (setting [7]) was 31%; in experiment [5] (setting [8]) it was 99% (active); in experiment [5] (at 50.0 µM), 1%; in experiment [6] (setting [7]), 32%; in experiment [6] (setting [8]), 98% (active); in experiment [6] (at 50.0 µM), 93% (active).

As to `Cc1noc(NS(=O)(=O)c2ccc(NCc3c4ccccc4nc4cc(Cl)ccc34)cc2)c1C`, the growth inhibition was 4% in experiment [1] (setting [7]); -13% in experiment [1] (setting [8]); 98.5% (active) in experiment [1] (at 50.0 µM); 4% in experiment [2] (setting [7]); -7% in experiment [2] (setting [8]); 98.9% (active) in experiment [2] (at 50.0 µM). In addition, the growth inhibition was 5% in experiment [3] (setting [7]); -6% in experiment [3] (setting [8]); 98.5% (active) in experiment [3] (at 50.0 µM); 1% in experiment [4] (setting [7]); -3% in experiment [4] (setting [8]); 98.2% (active) in experiment [4] (at 50.0 µM). In addition, the growth inhibition in experiment [5] (setting [7]) is 9%; in experiment [5] (setting [8]), -3%; in experiment [5] (at 50.0 µM), 98.2% (active); in experiment [6] (setting [7]) it was 3%; in experiment [6] (setting [8]), -5%; in experiment [6] (at 50.0 µM), 98.3% (active).

For `Cc1cnc2c(c1C)C(=O)c1ccccc1C2=O`, the growth inhibition in experiment [1] (setting [7]) was 27%; in experiment [1] (setting [8]) it was 92% (active); in experiment [1] (at 50.0 µM) it was 64.4%; in experiment [2] (setting [7]) it was 26%; in experiment [2] (setting [8]) it was 88% (active); in experiment [2] (at 50.0 µM), 50.2%. The growth inhibition is 27% in experiment [3] (setting [7]); 81% (active) in experiment [3] (setting [8]); 87% (active) in experiment [3] (at 50.0 µM); 27% in experiment [4] (setting [7]); 75% (active) in experiment [4] (setting [8]); 83.1% (active) in experiment [4] (at 50.0 µM). Also, the growth inhibition was 32% in experiment [5] (setting [7]); 91% (active) in experiment [5] (setting [8]); 84.1% (active) in experiment [5] (at 50.0 µM); 26% in experiment [6] (setting [7]); 92% (active) in experiment [6] (setting [8]); 89.3% (active) in experiment [6] (at 50.0 µM).

For the molecule `CCOC(=O)C(=N\Nc1cccc(C)c1C)/C(C)=N\NC(N)=S`, the growth inhibition in experiment [1] (setting [7]) is 3%; in experiment [1] (setting [8]) it was 35%; in experiment [1] (at 50.0 µM), 70.2% (active); in experiment [2] (setting [7]) it was 9%; in experiment [2] (setting [8]) it was 56%; in experiment [2] (at 50.0 µM) it was 38.2%. Moreover, the growth inhibition in experiment [3] (setting [7]) was 32%; in experiment [3] (setting [8]), 76% (active); in experiment [3] (at 50.0 µM), 75.8% (active); in experiment [4] (setting [7]) it was -6%; in experiment [4] (setting [8]), 14%; in experiment [4] (at 50.0 µM) it was 64.1%. In addition, the growth inhibition was 3% in experiment [5] (setting [7]); 34% in experiment [5] (setting [8]); 59.7% in experiment [5] (at 50.0 µM); 30% in experiment [6] (setting [7]); 81% (active) in experiment [6] (setting [8]); 81.1% (active) in experiment [6] (at 50.0 µM).

`O=C(Cc1nc2ccccc2s1)C(=O)Nc1ccc(Cl)cc1`: the growth inhibition in experiment [1] (setting [7]) is 2%; in experiment [1] (setting [8]), 4%; in experiment [1] (at 50.0 µM), 8%; in experiment [2] (setting [7]), -1%; in experiment [2] (setting [8]), 2%; in experiment [2] (at 50.0 µM), 23.1%. For the same molecule, the growth inhibition in experiment [3] (setting [7]) is 4%; in experiment [3] (setting [8]) it was 0%; in experiment [3] (at 50.0 µM) it was 17.5%; in experiment [4] (setting [7]) it was 2%; in experiment [4] (setting [8]) it was 2%; in experiment [4] (at 50.0 µM), 75% (active). For the same molecule, the growth inhibition in experiment [5] (setting [7]) was 5%; in experiment [5] (setting [8]), -2%; in experiment [5] (at 50.0 µM) it was 63.5%; in experiment [6] (setting [7]) it was 1%; in experiment [6] (setting [8]) it was 7%; in experiment [6] (at 50.0 µM), 3.3%.

As to `Cn1c(-c2ccccc2)c(CCNC(=O)C2CCC2)c2ccccc21`, the growth inhibition in experiment [1] (setting [7]) is 18%; in experiment [1] (setting [8]) it was 18%; in experiment [1] (at 50.0 µM), 81.2% (active); in experiment [2] (setting [7]), 14%; in experiment [2] (setting [8]), 14%; in experiment [2] (at 50.0 µM), 86% (active). In addition, the growth inhibition in experiment [3] (setting [7]) is 12%; in experiment [3] (setting [8]) it was 12%; in experiment [3] (at 50.0 µM), 79.2% (active); in experiment [4] (setting [7]), 7%; in experiment [4] (setting [8]), 7%; in experiment [4] (at 50.0 µM) it was 77.3% (active). In addition, the growth inhibition is 11% in experiment [5] (setting [7]); 11% in experiment [5] (setting [8]); 79.2% (active) in experiment [5] (at 50.0 µM); 18% in experiment [6] (setting [7]); 18% in experiment [6] (setting [8]); 75.2% (active) in experiment [6] (at 50.0 µM).

Turning to `CN(C)Cc1cc(C(C)(C)C)cc(C2CCCCC2)c1O`, the growth inhibition in experiment [1] (setting [7]) is 2%; in experiment [1] (setting [8]), 58%; in experiment [1] (at 50.0 µM) it was 66.4%; in experiment [2] (setting [7]), -9%; in experiment [2] (setting [8]), 66%; in experiment [2] (at 50.0 µM), 38.5%. The growth inhibition in experiment [3] (setting [7]) is -1%; in experiment [3] (setting [8]) it was 95% (active); in experiment [3] (at 50.0 µM) it was 74.3% (active); in experiment [4] (setting [7]), -4%; in experiment [4] (setting [8]) it was 8%; in experiment [4] (at 50.0 µM) it was 61.7%. Also, the growth inhibition in experiment [5] (setting [7]) was -6%; in experiment [5] (setting [8]), 40%; in experiment [5] (at 50.0 µM) it was 71.8% (active); in experiment [6] (setting [7]), 1%; in experiment [6] (setting [8]), 94% (active); in experiment [6] (at 50.0 µM) it was 92.4% (active).

Take `C/C=C(\CCC1NCCc2c1[nH]c1ccccc21)[Si](C)(C)C` (configuration not stated): the growth inhibition was -20% in experiment [1] (setting [7]); 99% (active) in experiment [1] (setting [8]); 96.3% (active) in experiment [1] (at 50.0 µM); -4% in experiment [2] (setting [7]); 99% (active) in experiment [2] (setting [8]); 86.5% (active) in experiment [2] (at 50.0 µM). Moreover, the growth inhibition was 19% in experiment [3] (setting [7]); 99% (active) in experiment [3] (setting [8]); 93.1% (active) in experiment [3] (at 50.0 µM); 4% in experiment [4] (setting [7]); 99% (active) in experiment [4] (setting [8]); 75.3% (active) in experiment [4] (at 50.0 µM). The growth inhibition in experiment [5] (setting [7]) was 11%; in experiment [5] (setting [8]) it was 98% (active); in experiment [5] (at 50.0 µM) it was 77.8% (active); in experiment [6] (setting [7]) it was -21%; in experiment [6] (setting [8]) it was 100% (active); in experiment [6] (at 50.0 µM), 95.8% (active).

With `COc1cc(C(c2cc3c(cc2O)OCO3)N2CCN(C(c3ccc(O)c(OC)c3)c3cc4c(cc3O)OCO4)CC2)ccc1O` (configuration not stated), the growth inhibition in experiment [1] (setting [7]) was -1%; in experiment [1] (setting [8]), 98% (active); in experiment [1] (at 50.0 µM) it was 99.2% (active); in experiment [2] (setting [7]), 3%; in experiment [2] (setting [8]), 99% (active); in experiment [2] (at 50.0 µM), 99.3% (active). The growth inhibition is -3% in experiment [3] (setting [7]); 97% (active) in experiment [3] (setting [8]); 99.5% (active) in experiment [3] (at 50.0 µM); 2% in experiment [4] (setting [7]); 82% (active) in experiment [4] (setting [8]); 96.7% (active) in experiment [4] (at 50.0 µM). Also, the growth inhibition in experiment [5] (setting [7]) is -1%; in experiment [5] (setting [8]), 99% (active); in experiment [5] (at 50.0 µM), 99% (active); in experiment [6] (setting [7]) it was 2%; in experiment [6] (setting [8]), 98% (active); in experiment [6] (at 50.0 µM) it was 98.5% (active).
